# APP 5'UTR act: activates APP 5'UTR luciferase reporter | SH-SY5Y APP 5'UTR luciferase reporter, luminescence; zero percent = DMSO vehicle wells | activation, % at 2 µM | 190,000 tested, 1% active;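 active = activation above a set limit, based on mean plus 3 SD of controls, cut at about 140% in these data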
# hgDAF-12 ag: hgDAF-12 agonism, primary luciferase screen; HEK293 GAL4-hgDAF12 UAS-luciferase reporter, agonist luminescence; normalized to butyrate control; activation, % at 6.8 µM; 370,000 tested, 1.8% active;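 active = activation above a cutoff set at the mean of all screened compounds plus 3 SD, cut at about 10% in these data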
# hcDAF12 agonist: activates DAF-12 receptor from parasite H. contortus | 370,000 tested, 1.4% active | activation, % at 6.8 µM | HEK293 hcDAF-12 lit1-tk-luc reporter, luminescence; 0% DMSO, 100% Δ7-dafachronic acid | AID 652067;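 active = activation above the mean of all tested compounds plus 3 SD, cut at about 5.5% in these data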
# NF-kB neuron act: compounds increasing NF-kB expression in human neuronal cells; NF-kB reporter expression; hits give high values; fold change at 12.5 µM; 190,000 tested, 1.6% active; AID 1239; in the data active = fold change above about 3.3
# ssDAF12 agonist: activators of S. stercoralis DAF-12 nuclear receptor | HEK293 ssDAF-12/GRIP1 lit1-tk-luc reporter, luminescence; % of 3 µM dafachronic acid response | activation, % at 6.8 µM | 370,000 tested, 1% active | AID 652126;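 active = activation above the mean over all tested compounds plus 3 SD, cut at about 0.9% in these data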
# hgDAF12 conf: hgDAF-12 agonism, confirmation assay; shares compounds with hgDAF-12 ag; HEK293 GAL4-hgDAF12 luciferase reporter, agonist mode; percent of butyrate response; activation, % at 6.8 µM; 3,300 tested, 80% active;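 active = mean activation over triplicate wells above the hit cutoff derived from the earlier primary screen, cut at about 11% in these data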
# LXR ag 2: LXR-beta agonism as DAF-12 counter-screen; shares compounds with hgDAF-12 ag; HEK293 Gal4-LXR luciferase reporter, 24 h; activation, % at 6.8 µM; 3,300 tested, under 10 active; AID 743051;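 active = mean activation of the triplicate above a set limit carried over from the primary screen, none filed active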
# Target sequence (P55055 whole entry, looked up, the tested form may be a part): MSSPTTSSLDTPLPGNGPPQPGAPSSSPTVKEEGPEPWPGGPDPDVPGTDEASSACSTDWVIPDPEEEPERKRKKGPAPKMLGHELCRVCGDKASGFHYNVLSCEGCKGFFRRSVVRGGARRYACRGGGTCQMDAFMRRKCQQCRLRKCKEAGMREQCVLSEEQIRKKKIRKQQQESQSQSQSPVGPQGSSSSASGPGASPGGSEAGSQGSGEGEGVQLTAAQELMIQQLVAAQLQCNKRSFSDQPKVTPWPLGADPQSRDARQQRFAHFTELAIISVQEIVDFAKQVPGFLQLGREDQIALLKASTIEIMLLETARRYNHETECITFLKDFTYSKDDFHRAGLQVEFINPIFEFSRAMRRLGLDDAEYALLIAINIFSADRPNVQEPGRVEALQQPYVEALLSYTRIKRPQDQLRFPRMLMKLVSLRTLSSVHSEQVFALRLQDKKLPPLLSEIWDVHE
# A number is an active result; n = inactive; x = no result shown. A selection: hits, their analogues and other compounds. The true share with any hit is near 3.4%.
SMILES,APP 5'UTR act,hgDAF-12 ag,hcDAF12 agonist,NF-kB neuron act,ssDAF12 agonist,hgDAF12 conf,LXR ag 2
O=C(Nc1ccc(NC(=O)C2CC2)cn1)c1ccccc1,x,16,n,x,n,13,n
Cc1ccc(-c2onc3ccc(C4OCCO4)cc23)cc1,n,14,n,n,n,n,n
COC(=O)[C@]12CCCCC=C1N(Cc1ccc(OC)cc1)C(=O)[C@@H]2CC(=O)N1CCC(c2ccccc2)CC1,x,n,n,x,n,x,x
CN(C)c1ccc(C(C#N)c2ccccc2)nn1 (configuration not stated),n,21,6.1,n,2.1,n,n
CC1CCC2(CCC(=O)N2CCCOC(=O)Nc2cccc(C(F)(F)F)c2)CC1 (configuration not stated),x,n,n,x,n,x,x
Cc1ccccc1Cn1cc(CN2[C@H](C)COc3cc(Br)ccc3S2(=O)=O)nn1,x,n,n,x,n,x,x
O=C(NCCCc1ccccc1)[C@H](CO)NC1(C(=O)NCCc2c[nH]c3ccccc23)CCCCC1,x,n,n,x,n,x,x
COc1ccc(C(=O)Nc2cccc(NC(C)=O)c2)cc1,x,n,n,x,n,x,x
Cc1ccc(/C=N/NC(=O)C(=O)N/N=C/c2ccc(C)o2)o1,n,n,n,n,n,x,x
O=C(N/N=C/c1cc(O)ccc1[N+](=O)[O-])c1ccc2c(c1)OCCO2,x,18,n,x,n,14,n
C=CCN1C(=O)[C@@H](CC(=O)N2CCSCC2)[C@]2(C(=O)OC)CCCCC=C12,x,17,n,x,n,n,n
COc1ccc(C2Nc3ccccc3C(=O)N2Cc2ccccc2)cc1COc1ccc(NC(C)=O)cc1 (configuration not stated),x,n,n,x,n,x,x
Nc1ccc(-c2nc3ncccc3o2)c(Cl)c1,n,18.1,6.0,n,n,15.6,n
Nc1c(C(=O)Nc2ccccc2)sc2nc(N3CCOCC3)c3c(c12)CCCC3,x,15,n,x,n,n,n
COCCSc1ncccc1-c1nc2ccccc2[nH]1,x,n,n,x,n,x,x
O=C(N=C1N=C2C=CC(Br)=CN2Cc2ccccc21)c1ccc([N+](=O)[O-])cc1[N+](=O)[O-],x,14,n,x,1.1,14,n
O=C(Nc1ccc2oc(-c3ccccc3F)nc2c1)c1ncn[nH]1,138,19,6.4,5.3,n,19,n
Cc1ccccc1CN1CCCCC(NC(=O)c2ccccc2)C1=O (configuration not stated),x,n,n,x,n,x,x
COC(=O)[C@]12C[C@H](CC(=O)NCc3ccc(OC)c(OC)c3)C(=O)N(Cc3ccco3)C1=C[C@H](COCc1ccccc1)O[C@@H]2C,x,n,n,x,n,x,x
O=C(c1ccccc1)c1ccc(N2CCOCC2)cc1,x,15,n,x,n,16,n
CC(C)CNS(=O)(=O)/C=C/c1cc2c(cc1CNC(=O)OC(C)(C)C)OCO2,x,n,n,x,n,x,x
CC(C)C[C@H](NC1(C(=O)NCCc2c[nH]c3ccccc23)CCOCC1)C(=O)NCCCc1ccccc1,x,n,n,x,n,x,x
NNC(=O)c1ccc2nc(-c3ccc(Br)cc3)cn2c1,n,15,n,n,n,18,n
Cc1ccc(/C=N/NC(=O)c2ccoc2C)o1,n,14,n,n,n,n,n
O=C(COc1ccccc1[N+](=O)[O-])Nc1cccnc1,n,n,n,n,n,x,x
SMILES,APP 5'UTR act,hgDAF-12 ag,hcDAF12 agonist,NF-kB neuron act,ssDAF12 agonist,hgDAF12 conf,LXR ag 2
O=C(/C=C/c1c[nH]c2ccccc12)c1ccccc1,n,16.3,n,9.87,n,19.6,n
O=C(Nc1ccc(Cl)c(Cl)c1)Nc1ccccn1,x,n,n,x,n,x,x
c1ccc2sc(-c3ccncc3)nc2c1,x,n,n,x,n,x,x
Cn1nnc2cc(C(=O)Nc3ccc4ccccc4c3)ccc21,n,15,n,4.3,n,17,n
O=C(O)c1ccc(N/N=C/C2=Cc3ccccc3OC2)cc1,x,19,n,x,n,16,n
CC(COc1ccccc1C#N)CN1CCC(C(O)(c2ccccc2)c2ccccc2)CC1 (configuration not stated),x,n,n,x,n,x,x
COc1ccc2oc(=O)c(C(=O)Nc3ccccc3O)cc2c1,x,19,6.1,x,n,16,n
CSc1nsc(SCC(=O)Nc2ccc(C(C)=O)cc2)n1,n,14.1,12.5,n,1.0,21.1,n
Cc1cc(NC(=O)c2ccc(NS(=O)(=O)c3ccccc3F)cc2)no1,x,n,n,x,n,x,x
O=C1c2ccccc2CN1CCSC(=S)N1CCOCC1,n,15.8,n,n,n,16.0,n
COc1ccc(NC(=O)c2ccc(C)cc2)cc1,x,14,n,x,n,18,n
COc1ccc(-c2cc3ccc(O)cc3oc2=O)cc1,x,14,n,x,n,14,n
Cc1ccccc1CN1CCCCC(NC(=O)c2c(F)cccc2F)C1=O (configuration not stated),x,n,n,x,n,x,x
Cc1ccc(C)c(N2CCN(c3cnn(-c4nc5ccccc5s4)c(=O)c3Cl)CC2)c1,n,14,n,n,n,12,n
COc1cccc(-c2ccc(CC[C@H]3O[C@H]4CC[C@@H](CO)O[C@H]4C[C@H]3NS(C)(=O)=O)cc2)c1,x,n,n,x,n,x,x
O=C(Nc1cnn(C23CC4CC(CC(C4)C2)C3)c1)c1cnn2cccnc12,n,14,n,n,1.2,15,n
CCN(CC)c1ccc(/C=N/NC(=O)c2cnccn2)cc1,n,18,n,n,n,18,n
CCC[C@H]1[C@@H](NC(=O)c2cccc(Cl)c2)CC[C@@]23CCCN2C(=O)CCC[C@@H]13,x,n,n,x,n,x,x
COCc1cc(C)nc2sc(C(=O)Nc3ccc(OC)cc3)c(N)c12,x,n,n,x,n,x,x
CCC(C)NC(=O)c1cc(-c2ccccc2O)on1 (configuration not stated),n,14,n,n,n,n,n
CCc1ccc(NC2=NCC(c3ccccc3)S2)cc1 (configuration not stated),n,13.4,n,n,n,11.1,n
COc1cc(OC)cc(C(=O)O/N=C(\N)c2ccccn2)c1,x,13,n,x,n,13,n
CC(C)(C)c1ccc(NC(=O)c2ccc(=O)[nH]n2)cc1,x,17,n,x,n,14,n
CCOC(=O)c1oc2cc(O)c(CC)cc2c(=O)c1-c1cscn1,n,n,n,n,n,x,x
COc1ccc(NC(=O)c2cc3ccc(O)cc3o/c2=N\O)cc1,x,18,5.7,x,n,15,n
COc1cccc(/C=N/n2cnc3ccccc32)c1OC,152,14,n,4.1,n,14,n
CCCC(=O)Nc1ccc(NC(=O)c2ccccn2)cn1,n,13,n,n,1.2,n,n
COCCN(C(=O)c1ccco1)c1nc(-c2ccccc2)cs1,x,n,n,x,n,x,x

# Screening results from PubChem BioAssay.
